Measured values as given in PubChem BioAssay AID2417 (National Center for Advancing Translational Sciences (NCATS), 2010).
Among all 140,000 compounds or so, about 4,300 (3.1%) were called active. Not shown: some 21% with an inconclusive outcome. The entries come from a sample that favours actives as a whole. Unmarked numbers belong to inactive results.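 How the source made its calls: active means readout at or below -70, meaning at least 70% loss of cells showing the perinucleolar compartment, a nuclear body marking cancer cells; inconclusive means readout between -30 and a set limit; inactive means the rest.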

assay: High Content Assay for Compounds that inhibit the Assembly of the Perinucleolar Compartment; conditions: PC3M PTB-GFP, PNC prevalence imaging, 16 h; at 10 µM; hits give low values;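 further: plate controls were DMSO wells for no effect and camptothecin positive control wells for full effect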
How it was run: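 Read-out is percentage of cells bearing a perinucleolar compartment, from automated 20x imaging of fixed, Hoechst-stained PC3M PTB-GFP cells. Cells were seeded 4 h, then exposed 16 h to compound (23 nl of library stock) in duplicate plates.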

| Compound | activity change (PNC), negative = inhibition |
| --- | --- |
| O=CN1CCN(C2CC(=O)N(c3ccc4c(c3)OCO4)C2=O)CC1 (configuration not stated) | -6.31% |
| CCn1c(Cc2ccccc2)nnc1SCC(=O)Nc1ccccc1 | -27.9% |
| CCn1nc(C)c(/C=N/NC(=O)Cc2ccc(Cl)cc2)c1C | 49.9% |
| COc1ccccc1NC1=NC(c2ccc(Cl)cc2)N=C(N)N1 (configuration not stated) | -92.7% (active) |
| COc1ccc(C(=O)NC2(C(F)(F)F)NC(=O)N(CCCc3ccccc3)C2=O)c(OC)c1OC (configuration not stated) | -8.14% |
| CC(C)(C)CC(C)(C)NCC(O)COCCOc1ccc(Br)cc1 (configuration not stated) | 6.23% |
| O=C(Cc1ccccc1)NNS(=O)(=O)c1ccc([N+](=O)[O-])cc1 | 3.03% |
| CC(=O)Nc1ccc(N2CCOCC2)c(C(=O)Nc2cccc(C)c2)c1 | -7.92% |
| COCCNC(=O)C(c1ccc(C)o1)N(Cc1ccccc1)C(=O)Cn1nnc2ccccc21 (configuration not stated) | -83.4% (active) |
| O=C(CCCN1C(=O)c2cccc3cccc(c23)C1=O)N1CCN(Cc2ccc3c(c2)OCO3)CC1 | -24.4% |
| Cc1nn(C)c(C(=O)NNC(=S)NC2CCCCC2)c1Cl | 8.24% |
| CC(Sc1nc(-c2ccccc2)cc(C(F)(F)F)n1)C(=O)Nc1ccc2c(c1)OCO2 (configuration not stated) | -18% |
| COc1ccc(NS(=O)(=O)c2cc(NC(=O)/C=C/c3cc(OC)c(OC)c(OC)c3)ccc2N2CCCCC2)cc1 | -0.688% |
| Cc1cc(C)c(C#N)c(SCC(=O)NN2CC(=O)N(c3ccccc3F)CC2=O)n1 | 43.3% |
| CCOC(=O)c1c(NC(=O)c2ccc(Br)o2)sc2c1CCCC2 | 2.82% |
| CC(O)c1nc2ccccc2n1Cc1ccc([N+](=O)[O-])cc1 (configuration not stated) | 9.78% |
| CN(C)c1ccc(/C=N/N(Cc2ccccc2)c2ccccc2)cc1 | -6.4% |
| CN(CC(=O)Nc1ccc(N2CCOCC2)cc1)CC(=O)Nc1ccccc1[N+](=O)[O-] | -100% (active) |
| CCc1nnc(NC(=O)C2CCCN2S(=O)(=O)c2ccccc2)s1 (configuration not stated) | 0.753% |
| Cc1ccc(OCCOCCOc2ccc(Br)cc2/C=N\NC(=O)c2ccncc2)cc1 | -9.62% |
| CCOc1ccccc1Nc1nnc(SCC(=O)Nc2cc(C)on2)s1 | 1.96% |
| Cc1ccc(-n2ccc(=O)c(C(=O)O)n2)cc1 | -18.4% |
| CC1Cc2ccccc2N1C(=O)Cn1cnc2ccccc2c1=O (configuration not stated) | -80.4% (active) |
| Cc1ccc(Nc2cc(C)nc3c(C)ccc([N+](=O)[O-])c23)cc1 | 23% |
| O=C(CNCCO)NC12CC3CC(CC(C3)C1)C2 | 20.6% |

| Compound | activity change (PNC), negative = inhibition |
| --- | --- |
| CCOC(=O)C(C)Sc1nc2ccccc2c(=O)n1CC1CCCCC1 (configuration not stated) | 0.699% |
| C=CCNC(=O)/C(=C\c1cccc([N+](=O)[O-])c1)NC(=O)c1ccccc1 | 48.8% |
| Cc1nn(Cc2ccccc2Cl)c(C)c1NC(=O)Cn1nc([N+](=O)[O-])c(Cl)c1C | 29.3% |
| CC1=C(C(=O)Nc2cc(C)ccn2)C(c2cnn(C)c2)C2=C(CC(c3ccccc3)CC2=O)N1 (configuration not stated) | 20.8% |
| Cc1csc(=Nc2ccccc2)n1CCO | -25.4% |
| CC(=O)NC(Cc1ccccc1)C(=O)NC1CCN(c2ncccc2[N+](=O)[O-])CC1 (configuration not stated) | 23.2% |
| CCOc1ccccc1NC(=O)Nc1cc(OC)ccc1OC | 48.5% |
| O=C(CSc1nc(-c2ccccc2)cs1)Nc1cccc([N+](=O)[O-])c1 | 126% |
| CCOC(=O)C1CCN(c2ncnc3c2oc2ccc(Br)cc23)CC1 | 11.1% |
| Cc1cccc(N2CCN(C(=O)/C=C/c3ccco3)CC2)c1C | 16.7% |
| O=C(Oc1cccc(N2C(=O)C3C4c5ccccc5C(c5ccccc54)C3C2=O)c1)c1ccco1 (configuration not stated) | -97.3% (active) |
| O=C(N/N=C/c1ccc(O)cc1)/C(=C/c1ccc([N+](=O)[O-])cc1)NC(=O)c1ccccc1 | -101% (active) |
| COc1ccc(Cl)cc1NC(=O)CNc1ccccc1F | -22.5% |
| CCCOC(=O)c1ccc(N2C(=O)c3ccccc3C2=O)cc1 | -21.8% |
| COc1cc(C(=O)Nc2oc(-c3ccccc3)c(-c3ccccc3)c2C#N)cc(OC)c1OC | -87.4% (active) |
| CCCSC(=S)NC1CCS(=O)(=O)C1 (configuration not stated) | -6.42% |
| Cc1ccc(OCC(=O)Nc2ccc(-c3nnc(-c4ccco4)o3)cc2)cc1 | 63.9% |
| CC(NC(=O)Nc1ccccc1)c1ccccc1 (configuration not stated) | -11.3% |
| Cc1nc(CNS(=O)(=O)c2ccc(Oc3ccccc3)cc2)cs1 | -83.2% (active) |
| CC1CCc2sc(C(=O)N/N=C/C3CCCCC3)cc2C1 (configuration not stated) | -24% |
| COC(=O)C1=C(C)N(C)C(C)=C(C(=O)OC)C1c1cccc(Br)c1 | 20% |
| COc1cccc(NC(=O)Cn2cnc3sc(C)c(S(=O)(=O)N4CCN(C)CC4)c3c2=O)c1 | -100% (active) |
| O=C(Nc1ccccc1Cl)O/N=C(/c1ccccc1)c1ccccn1 | -96.2% (active) |
| CC(=O)Nc1cccc(Oc2cc(C#N)c(C#N)cc2N2CCOCC2)c1 | -107% (active) |
| COc1ccc(NC(C(=O)Nc2cccc(C(C)=O)c2)c2ccccc2)cc1 (configuration not stated) | 18.3% |

| Compound | activity change (PNC), negative = inhibition |
| --- | --- |
| CN(C)S(=O)(=O)c1ccc(N2CCCC2=O)c([N+](=O)[O-])c1 | 43.2% |
| O=C(CCc1nc2ccccc2c(=O)[nH]1)OCC(=O)c1cccc(Cl)c1 | 9.28% |
| CCOC(=O)C1C(=O)NCC1c1ccccc1 (configuration not stated) | -16.9% |
| COC(=O)C1=C(C(=O)OC)C2(OC1c1ccc(Br)cc1)C(=O)c1ccccc1C2=O (configuration not stated) | -100% (active) |
| CCC(NC(=O)c1ccccc1NC(=O)c1ccccc1)C(=O)NNC(=O)CSc1nc2ccccc2o1 (configuration not stated) | -4.05% |
| C=CCNC(=S)NNC(=O)c1ccc(Br)o1 | -23.4% |
| COc1ccc(/C=C/C(=O)Nc2ccc3c(c2)OCCO3)cc1OC | -11.1% |
| O=C(CNCc1ccc(F)cc1)Nc1ccccc1-c1ccccc1 | 23.9% |
| COc1ccc(C(=O)Nc2ccc(CN3CCOCC3)cc2)cc1 | -12.7% |
| CN1CCN(c2ccc(S(=O)(=O)N3CCCCC3)cc2NC(=O)Cc2ccccc2F)CC1 | 41.3% |
| O=C(CSCc1ccc(Cl)cc1)N1CCCCC1 | 0.451% |
| Cn1c(=O)c2c(nc(SCC(=O)Nc3ccccc3N3CCCCC3)n2C)n(C)c1=O | -26.8% |
| O=C(Cc1cccs1)Nc1cccc(-c2nc3ccccc3[nH]2)c1 | 3.35% |
| CCCOc1ccc(NC(=O)CC2C(=O)N(C)C(=S)N2Cc2ccc3c(c2)OCO3)cc1 (configuration not stated) | -134% (active) |
| CC1(C)CC(=O)C(N=Nc2ccc(S(=O)(=O)N3CCCCCC3)cc2)=C(O)C1 | 24.1% |
| COc1ccc(C)cc1S(=O)(=O)N(CC(=O)Nc1cccc([N+](=O)[O-])c1)c1ccc(C)cc1 | -81.9% (active) |
| N#CCOc1ccc(C2=NO[C@@H]3[C@@H]4C[C@@H]([C@H]5C(=O)N(c6ccc7c(c6)OCO7)C(=O)[C@@H]45)[C@H]23)cc1 | -91.1% (active) |
| O=C(CSc1ncnc2scc(-c3ccccc3)c12)NCc1ccc2c(c1)OCO2 | 40.3% |
| C=C(C)c1cccc(C(C)(C)NC(=O)NC2CCCC2)c1 | 24% |
| CN(C)/N=C/c1cc(Cl)cc([N+](=O)[O-])c1O | 3.04% |
| C/C(=N/NS(=O)(=O)c1ccccc1)c1ccc(NC(=O)C(F)(F)F)cc1 | 8.62% |
| Cc1ccc(O)c(CNc2nc3ccccc3n2C)c1 | -1.77% |
| Cc1cccc2cc3c(N)c(C(=O)N4CCCc5ccccc54)sc3nc12 | -97.5% (active) |
| COc1ccc(C(=O)CN(C(=O)c2ccc(Cl)cc2)N2C(=O)c3ccccc3C2=O)cc1 | -9.88% |
| CCCCC(CC(C)O)c1n[nH]c(=S)n1-c1ccccc1 (configuration not stated) | 4.51% |

| Compound | activity change (PNC), negative = inhibition |
| --- | --- |
| Cc1ccc(NC(=O)c2cccs2)cc1S(=O)(=O)N(C)C | 22.8% |
| CC1CCN(c2ccc(S(=O)(=O)Nc3cc(C(=O)O)cc(C(=O)O)c3)cc2[N+](=O)[O-])CC1 | -0.23% |
| O=C(COc1ccccc1F)NNC(=O)c1ccc(N2CCCCC2)c([N+](=O)[O-])c1 | -26.5% |
| CCOc1ccc(NC(=O)CSc2ncnc3c2sc2ccccc23)cc1 | 42.2% |
| COCCOC(=O)C1=C(C)Nc2nc(C)nn2C1c1ccccc1 (configuration not stated) | -12.5% |
| CCCCOc1ccc(NC(=O)[C@@H]2CCCN2C(=O)C2CCN(S(=O)(=O)c3ccc(C)cc3)CC2)cc1 | 7.21% |
| CCNS(=O)(=O)c1ccc(NC(=O)c2cncc(Br)c2)cc1 | 6.83% |
| COc1ccc(C)cc1NC(=O)C(Sc1ccccc1)c1ccccc1 (configuration not stated) | -2.98% |
| O=C(c1ccc2c(c1)OCO2)N1CCNc2ccccc2C1 | -29.9% |
| Cn1c(=O)[nH]c(=O)c2c1nc(NCCCn1ccnc1)n2Cc1cccc(Br)c1 | -100% (active) |
| CCOc1ccc(C(=O)NC2CCN(C(=O)Nc3ccccc3OC)CC2)cc1 | 37.5% |
| Cc1ccc(-c2cn3cc([N+](=O)[O-])ccc3n2)cc1 | 19.9% |
| COc1cc(C)nc(N2CCCC(C(=O)NCC(C)C)C2)n1 (configuration not stated) | -100% (active) |
| O=C(Nc1cccc(S(=O)(=O)N2CCCCC2)c1)c1ccc2c(c1)OCO2 | -20.4% |
| O=C(NC(=S)NC1CCSC1=O)c1ccccc1F (configuration not stated) | 12.8% |
| CCc1ccc(C2C(C#N)=C(N)Oc3n[nH]c(CC(=O)OC)c32)cc1 (configuration not stated) | 18.8% |
| Nc1cccc(CCc2nc3ccccc3[nH]2)c1 | -19.2% |
| COC(=O)c1cnn2c(C(F)(F)F)cc(-c3ccco3)nc12 | 48.3% |
| CCNc1nc(NC(C)C)nc(OCCOC(=O)c2ccccc2)n1 | -100% (active) |
| CC(C)Oc1ccc(CC(=O)NNC(=S)Nc2ccc(Br)cc2)cc1 | -113% (active) |
| CN(c1ccc(C(=O)NCCC2=CCCCC2)cc1)S(C)(=O)=O | 32.9% |
| COc1ccc(C(=O)NNC(=S)NC(=O)c2ccccc2[N+](=O)[O-])cc1 | -4% |
